# Results from PubChem BioAssay (NCATS).
# Results filed as inconclusive are left out. A call without a number means that no potency is given here. Activity calls are given as the source filed them. Unless noted, calls follow the shape of the dose curve; as a rule, active = well fitted curve in the direction sought with a large enough effect; inconclusive = small, poorly fitted or top-dose-only effect, or another doubt; inactive = no such curve, though single readings can be large; an effect the other way counts as inactive or inconclusive.
# Tests used:
# [1] = system: Zika virus NS2B-NS3 protease; experiment: Primary screen GU AMC qHTS for Zika virus inhibitors (AID 1347154); also: nearly all actives have a fitted effect of over 70% in size
# How it was run: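 Unlinked Zika NS2B hydrophilic domain/NS3 protease domain noncovalent complex (25 nM final) in 10 mM Tris-HCl pH 8.0, 0.01% Tween 20, with AMC peptide substrate. Fluorescence (ex 340, em 450 nm) change over 15 min, room temperature; percent inhibition fitted to 4-parameter Hill equation.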
# [2] = biological target: Glucocorticoid receptor (Homo sapiens) (UniProt P04150); experiment: GR-GFP Redistribution (AID 450;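 active = compounds whose dose series gives a full or clear partial fitted curve of increased nuclear translocation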; also: potency is read from the fitted curve at half-maximal effect); conditions: U2OS GR-GFP nuclear translocation, laser cytometry, 2 h
# Chain of Glucocorticoid receptor (Homo sapiens) (P04150 whole entry, looked up, the tested form may be a part): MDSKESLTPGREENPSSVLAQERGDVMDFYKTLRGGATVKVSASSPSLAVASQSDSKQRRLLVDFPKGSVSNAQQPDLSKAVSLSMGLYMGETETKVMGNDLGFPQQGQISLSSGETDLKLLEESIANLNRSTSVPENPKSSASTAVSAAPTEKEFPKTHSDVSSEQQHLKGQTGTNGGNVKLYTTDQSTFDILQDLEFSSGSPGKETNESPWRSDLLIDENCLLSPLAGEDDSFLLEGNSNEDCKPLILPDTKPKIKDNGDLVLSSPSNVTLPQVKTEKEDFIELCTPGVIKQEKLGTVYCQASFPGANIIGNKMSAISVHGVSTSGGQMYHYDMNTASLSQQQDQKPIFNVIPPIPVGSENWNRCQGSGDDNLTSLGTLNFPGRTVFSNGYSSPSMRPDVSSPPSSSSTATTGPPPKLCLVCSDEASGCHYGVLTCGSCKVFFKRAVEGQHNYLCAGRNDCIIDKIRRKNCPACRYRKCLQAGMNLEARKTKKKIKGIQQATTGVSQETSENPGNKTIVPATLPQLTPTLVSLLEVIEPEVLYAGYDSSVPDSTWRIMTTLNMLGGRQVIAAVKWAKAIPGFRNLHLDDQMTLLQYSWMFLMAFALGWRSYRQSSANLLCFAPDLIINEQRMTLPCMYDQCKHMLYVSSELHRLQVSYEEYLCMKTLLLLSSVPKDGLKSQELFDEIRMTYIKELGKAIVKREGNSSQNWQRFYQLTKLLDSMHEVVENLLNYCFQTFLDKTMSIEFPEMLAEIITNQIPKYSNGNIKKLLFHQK
# [3] = biological target: Glucocorticoid receptor (Homo sapiens) (UniProt P04150); experiment: GR-EFC Redistribution (AID 451; calls by dose curve; also: potency is read from the fitted curve at half-maximal effect); conditions: CHO-K1 GR-EFC translocation, beta-gal luminescence, 2 h
# How it was run: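 CHO-K1 cells stably expressing nuclear-localized β-gal enzyme acceptor and GR fused C-terminally to the enzyme donor fragment; ligand-driven nuclear translocation restores β-gal by complementation. Compounds titrated up to 46 uM final, 2 h at 37 °C; luminescence read.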
# [4] = biological target: DNA dC->dU-editing enzyme APOBEC-3G (Homo sapiens) (UniProt Q9HC16); experiment: qHTS for inhibitors of Vif-A3G interactions: Validation (AID 588379)
# Chain of DNA dC->dU-editing enzyme APOBEC-3G (Homo sapiens) (Q9HC16 whole entry, looked up): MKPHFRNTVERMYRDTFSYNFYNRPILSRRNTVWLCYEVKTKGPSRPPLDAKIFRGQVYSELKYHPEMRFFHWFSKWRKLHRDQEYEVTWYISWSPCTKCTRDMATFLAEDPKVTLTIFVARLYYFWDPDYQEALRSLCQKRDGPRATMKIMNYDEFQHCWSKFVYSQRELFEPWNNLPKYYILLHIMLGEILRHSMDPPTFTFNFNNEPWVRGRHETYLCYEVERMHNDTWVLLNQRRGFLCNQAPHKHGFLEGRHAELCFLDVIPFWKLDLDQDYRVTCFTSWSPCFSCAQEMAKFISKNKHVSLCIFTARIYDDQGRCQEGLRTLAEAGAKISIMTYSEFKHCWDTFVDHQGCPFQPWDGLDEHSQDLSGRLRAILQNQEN
# How it was run: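 HeLa cells stably expressing Vif and A3G-eYFP, 700 cells/well, incubated overnight at 37 deg C, then exposed to compound overnight at 37 deg C. Inhibition of Vif-mediated degradation read as increased yellow fluorescence (Ex 488/Em 500-530) by laser-scanning cytometry.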
# [5] = Confirmatory screen GU Rhodamine qHTS for Zika virus inhibitors qHTS (AID 1347157); also: nearly all actives have a fitted effect of over 70% in size; also: potency is read from the fitted curve at half-maximal effect
# How it was run: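 Unlinked NS2B/NS3, 25 nM; Rhod110 peptide, 1.5 microM; compounds, up to 114 microM. Reaction run 15 min at RT in 10 mM Tris-HCl pH 8.0, 0.01% Tween 20; kinetic fluorescence change fitted with a 4-parameter Hill model.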
# [6] = ZIKV-mCherry secondary qHTS for Zika virus inhibitors (AID 1347158); also: top concentration of the series differs between compounds
# How it was run: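 After overnight seeding at 37 °C, Vero cells receive compound and then ZIKV-mCherry (MOI 1). Following 48-72 h infection, cells are fixed, counterstained with Hoechst, and imaged; percent infected cells is derived from an mCherry intensity cut-off of 450 RFU.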
# [7] = Confirmatory screen NINDS Rhodamine qHTS for Zika virus inhibitors (AID 1347161); also: nearly all actives have a fitted effect of over 60% in size; also: potency is read from the fitted curve at half-maximal effect;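 as to activity change, negative = inhibition: purified Zika NS2B-NS3 protease with linked NS2B cofactor domain and Rhodamine110 peptide substrate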
# How it was run: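 Single-chain NS2B-NS3 protease, 25 nM, pH 8.0; compounds preincubated 15 min. Activity: Rhodamine110 release from 1.5 microM substrate over 15 min, room temperature, data fitted to 4-parameter Hill.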
# [8] = Tertiary RLuc qRT-PCR qHTS assay for Zika virus inhibitors (AID 1347169); also: top concentration of the series differs between compounds; nearly all actives have a fitted effect of over 55% in size
# How it was run: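 Vero cells (1,000 per well) plated overnight at 37 degrees C, treated with compound in DMSO, then infected with recombinant ZIKV-RLuc (Cambodian) at MOI 1-2 for 48-72 hrs. Live-cell Renilla luciferase substrate added; luminescence read after 1-1.5 hrs.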
# [9] = system: Zika virus NS2B-NS3 protease (linked); experiment: 384 well plate NINDS AMC confirmatory qHTS for Zika virus inhibitors (AID 1347163); also: nearly all actives have a fitted effect of over 50% in size; also: potency is read from the fitted curve at half-maximal effect;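 as to activity change, negative = inhibition: fluorescence of AMC released from Ac-VKTGKR-AMC peptide cleaved by the protease; top concentration of the series differs between compounds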
# How it was run: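 Linked protease 5/30/60 nM final; cpds up to 1 mM final, ~15 min preinc. Substrate Ac-VKTGKR-AMC 30 microM final. RT, dark, 25 min; FI ex 355/em 460; normalized to no-enzyme/no-inhibitor ctrls.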
# [10] = system: Zika virus NS2B-NS3 protease (linked construct); experiment: 384 well plate NINDS Rhodamine confirmatory qHTS for Zika virus inhibitors (AID 1347164);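 also: fluorescence from protease cleavage of Ac-LKRR-rhodamine 110 substrate; nearly all actives have a fitted effect of over 65% in size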; also: potency is read from the fitted curve at half-maximal effect; as to activity change, negative = inhibition: top concentration of the series differs between compounds
# How it was run: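 Linked protease at a final 5 nM, 30 nM or 60 nM was preincubated ~15 min with compounds, then given 10 microM Ac-LKRR-Rhodamine 110. Fluorescence (ex 485/em 538 nm) after 25 min in the dark at room temperature.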
# [11] = qHTS Assay for Lipid Storage Modulators (AID 1519; calls by dose curve); conditions: Drosophila S3 cells, BODIPY lipid droplet/cell ratio, laser cytometry, cells loaded with oleic acid
# How it was run: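 Cells seeded at 5,000 per well were treated with compounds over a concentration series and loaded with oleic acid (400 uM, as added). Lipid droplet fluorescence (488 nm excitation, 500-530 nm channel) was read by laser-scanning cytometry and normalized to 20 uM Triacsin C.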
structure (smiles),measurement,setting,value
CCCCCS(=O)(=O)CCCCCCCCCCn1c(-c2ccc(O)cc2)c(C)c2cc(O)ccc21,Potency,[1],inactive
COc1ccccc1CC(=N)N1C[C@@H]2C(=O)CCC(c3ccccc3)(c3ccccc3)[C@@H]2C1,Potency,[2],> 46 µM (inactive)
same,Potency,[3],> 46 µM (inactive)
same,Potency,[4],inactive
same,Potency,[1],inactive
COc1ccc2c(c1)Oc1nc(-c3ccc(C)s3)nc(SCC(=O)Nc3cccc(C(=O)O)c3)c1C2,Potency,[5],5.01 µM (active)
same,Potency,[6],inactive
same,Potency,[7],5.62 µM (active)
same,Potency,[8],inactive
COc1ccc2cccc(N3CCN(CCNC(=O)c4ccc(F)cc4)CC3)c2c1,Potency,[2],> 46 µM (inactive)
same,Potency,[3],> 46 µM (inactive)
same,Potency,[4],inactive
same,Potency,[1],inactive
CNC(=O)[C@H]1O[C@H](n2cnc3c(NCc4cccc(I)c4)nc(Cl)nc32)[C@@H](O)[C@@H]1O,Potency,[2],> 46 µM (inactive)
same,Potency,[3],> 46 µM (inactive)
same,Potency,[4],inactive
same,Potency,[1],inactive
CC(C)N=C(N)N=C(N)Nc1ccc(Cl)cc1,Potency,[1],inactive
CCOC(=O)c1ccc(N2C(=O)c3n[nH]c(-c4cccs4)c3C2c2ccc(Cl)cc2Cl)cc1 (configuration not stated),Potency,[5],31.6 µM (active)
same,Potency,[7],25.1 µM (active)
Cc1ccc(NC(=O)c2ccc3c(O)c(S(=O)(=O)c4ccccc4)c(=O)[nH]c3c2)cc1Cl,Potency,[5],8.91 µM (active)
same,Potency,[6],inactive
same,Potency,[7],6.31 µM (active)
same,Potency,[9],282 µM (active)
same,Potency,[8],inactive
CCCCCCCCCCCCCCCCCCc1ccc(C(=O)/C=C\C(=O)O)cc1,Potency,[2],> 46 µM (inactive)
same,Potency,[3],> 46 µM (inactive)
same,Potency,[4],inactive
same,Potency,[1],inactive
O=C(Nc1cccc(C(=O)OCc2cc(=O)n3nc(C4CC4)sc3n2)c1)c1cccc(Cl)c1,Potency,[5],56.2 µM (active)
same,Potency,[6],inactive
Cc1c(C2(c3cc(C(C)C)c(O)c(Br)c3C)OS(=O)(=O)c3ccccc32)cc(C(C)C)c(O)c1Br,Potency,[5],5.01 µM (active)
same,Potency,[6],inactive
same,Potency,[7],5.62 µM (active)
same,Potency,[9],126 µM (active)
same,Potency,[10],17.8 µM (active)
Cc1ccc(-c2nn(CC(C)(C)C)c3ncnc(N)c23)cc1,Potency,[2],> 46 µM (inactive)
same,Potency,[3],> 46 µM (inactive)
same,Potency,[4],inactive
same,Potency,[1],inactive
Cc1cc(Cn2cnc3c2C[C@@H](C(=O)O)N(C(=O)C(c2ccccc2)c2ccccc2)C3)ccc1N(C)C,Potency,[2],> 46 µM (inactive)
same,Potency,[3],> 46 µM (inactive)
same,Potency,[4],inactive
same,Potency,[1],inactive
CC(C)(C)c1ccc(S(=O)(=O)c2cnc(SCC(=O)Nc3ccc4c(c3)OCCO4)[nH]c2=O)cc1,Potency,[5],7.08 µM (active)
same,Potency,[6],inactive
same,Potency,[7],6.31 µM (active)
same,Potency,[9],316 µM (active)
same,Potency,[8],inactive
Cc1ccc(-c2cc(C(F)(F)F)c(C#N)c(SCC(=O)O)n2)cc1,Potency,[5],44.7 µM (active)
same,Potency,[6],inactive
same,Potency,[7],44.7 µM (active)
same,Potency,[9],141 µM (active)
same,Potency,[10],126 µM (active)
CC(C)(C)c1ccc(C(=O)Nc2ccc(C(=O)OCc3cc(=O)n4ccsc4n3)cc2)cc1,Potency,[5],inactive
N[C@H](C(=O)O)[C@@H]1[C@@H](C(=O)O)C1(F)F,Potency,[3],> 46 µM (inactive)
same,Potency,[4],inactive
same,Potency,[1],inactive
O=C(c1ccc(F)cc1)C1CCN(CCCCc2ccccc2)CC1,Potency,[2],> 46 µM (inactive)
same,Potency,[3],> 46 µM (inactive)
same,Potency,[4],inactive
same,Potency,[1],inactive
CCN(Cc1cccc(S(=O)(=O)O)c1)c1ccc(C(=C2C=CC(=[N+](CC)Cc3cccc(S(=O)(=O)O)c3)C=C2)c2ccc(O)cc2S(=O)(=O)O)cc1,Potency,[5],4.47 µM (active)
same,Potency,[6],inactive
same,Potency,[9],63.1 µM (active)
O=C(Nc1ccccc1C(F)(F)F)c1ccc2oc(=O)c(S(=O)(=O)c3ccc(F)cc3)cc2c1,Potency,[5],inactive
same,Potency,[7],inactive
same,Potency,[8],inactive
CCOC(=O)c1ccc(NC(=O)c2nc(SCc3ccccc3F)ncc2Cl)cc1,Potency,[5],inactive
same,Potency,[7],inactive
O=c1c(O)cc(C2Oc3cc(O)cc(O)c3CC2O)cc2c(C3Oc4cc(O)cc(O)c4CC3O)cc(O)c(O)c12 (configuration not stated),"activity change, negative = inhibition",[11]; at 57.5 µM (top of the series),11.1% (inactive)
same,max response,[11]; measured here: cell count channel max response,13.9%
same,max response,[11]; measured here: lipid channel max response,27.3%
same,Potency,[6],inactive
same,Potency,[7],20 µM (active)
same,Potency,[9],7.94 µM (active)
same,Potency,[10],inactive
C=C1c2c(Cl)ccc(O)c2C(O)=C2C(=O)[C@]3(O)C(O)=C(C(N)=O)C(=O)[C@@H](N(C)C)[C@@H]3[C@@H](O)C12 (some centres not stated),Potency,[6],inactive
same,Potency,[7],13.9 µM (active)
same,Potency,[9],70.8 µM (active)
CCCCOC(=O)c1ccc(NC(=O)c2ccc3c(c2)CCN3S(=O)(=O)c2ccccc2)cc1,Potency,[5],inactive
same,Potency,[7],inactive
same,Potency,[8],inactive
CC(C)c1ccc(Nc2sc(C(=O)c3ccccc3)c(N)c2S(=O)(=O)c2ccccc2)cc1,Potency,[5],inactive
same,Potency,[7],inactive
same,Potency,[8],inactive
O=C(Nc1ccccc1C(=O)OCc1cc(=O)n2nc(C3CC3)sc2n1)c1cccc(Cl)c1,Potency,[5],inactive
same,Potency,[7],inactive
same,Potency,[8],inactive
O=C(Nc1ccccc1C(=O)OCc1cc(=O)n2c3c(sc2n1)CCCC3)c1ccc(F)cc1,Potency,[5],inactive
same,Potency,[8],inactive
CCOC(=O)c1ccc(NC(=O)c2nc(SCc3ccc(F)cc3)ncc2Cl)cc1,Potency,[5],inactive
same,Potency,[8],inactive
CCCCc1nn2c(=O)cc(COC(=O)c3ccc(NC(=O)c4cccs4)cc3)nc2s1,Potency,[5],inactive
same,Potency,[7],inactive
same,Potency,[8],inactive
CC(=O)Nc1ccc(S(=O)(=O)O)c2cc(S(=O)(=O)O)c(N=Nc3ccc(N=Nc4ccc(S(=O)(=O)O)cc4)c4ccc(S(=O)(=O)O)cc34)c(O)c12,Potency,[5],6.31 µM (active)
same,Potency,[7],2.51 µM (active)
same,Potency,[9],22.4 µM (active)
same,Potency,[10],3.98 µM (active)
same,Potency,[8],inactive
O=C(O)c1ccccc1-c1c2cc(I)c(=O)c(I)c-2oc2c(I)c(O)c(I)cc12,Potency,[6],inactive
same,Potency,[9],56.2 µM (active)
same,Potency,[8],inactive
CCOC(=O)c1ccc(CN(Cc2ccc(F)cc2)S(=O)(=O)c2cc(C(=O)Nc3cccc(C(F)(F)F)c3)ccc2F)cc1,Potency,[5],inactive
same,Potency,[7],inactive
COc1ccc(OC)c(Nc2sc(C(=O)c3ccccc3)c(N)c2S(=O)(=O)c2ccccc2)c1,Potency,[5],inactive
same,Potency,[7],inactive
same,Potency,[8],inactive
O=C(Nc1ccc(C(=O)OCc2cc(=O)n3nc(C4CC4)sc3n2)cc1)c1cccc(Cl)c1,Potency,[6],inactive
same,Potency,[9],inactive
same,Potency,[10],inactive
